Reference: PubChem BioAssay (NCI)
Compounds without any hit were thinned out: in the full panel of roughly 79,000, 15% have a hit. Active and inactive are the calls of the source. No stated cut-off is given here; in the data, active means growth inhibition above about 70%; inactive means the rest.

Assay: NCI Yeast Anticancer Drug Screen. Data for the rad50 strain (AID 155);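 further: 0% = growth of vehicle-only cultures of the same strain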
Conditions: S. cerevisiae rad50 strain growth inhibition; at 50.0 µM; stronger effect = higher value
Method in brief: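 Cells are treated with compound, grown, and their growth is then scored against vehicle-only cultures of the same repair-deficient yeast strain.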

Structure (SMILES)	growth inhibition
O=C1c2ccc(=O)[nH]c2C(=O)C2CC3=C(CCCC3)CC12 (stereo not given)	20.4% (inactive)
Cc1cccc(N2CC3CC4C=CC3(C2)O4)c1 (stereo not given)	13.7% (inactive)
CCOC(=O)C(NC(N)=O)C(=O)OCC	-1.05% (inactive)
CCOc1cc2c(cnc3c4cc(OC)c(OC)cc4ccc23)cc1OC	-8.6% (inactive)
COc1cc(S(N)(=O)=O)c(OC)cc1N	21.1% (inactive)
O=C(O)C(F)(F)C(F)(F)C(F)(F)C(F)(F)C(=O)O	-1.85% (inactive)
C=C(C)C(=O)O[C@H]1C[C@@]23O[C@@H]2CCC(=C[C@H]2OC(=O)C(=C)[C@H]12)COC3O (stereo not given in full)	16.8% (inactive)
CCCCCCCCCCCCCCCCCCNc1ccccc1	-6.15% (inactive)
Cc1ccc(S(=O)(=O)OC2C3OC(C)(C)OC3OC2C2CSC(=S=O)S2)cc1 (stereo not given)	31.6% (inactive)
CNC(=O)c1ccccc1O	21.2% (inactive)
O=c1[nH]c(-c2ccccc2N=NN2CCCCC2)nc2ccccc12	-4.05% (inactive)
Cc1nc2ccccc2c(=O)n1C	-7.5% (inactive)
Cc1cc2c(c(N)c1C)C(=O)c1ccccc1C2=O	18.4% (inactive)
CCCCCCCCCCCCCCCCC(CCCCCCCCCCCCCCCC)c1ccccc1	35.2% (inactive)
NCCN.O=C([O-])CN1CCOCC1.[OH-].[Pt+4]	8.9% (inactive)
C1=Nc2ccccc2/C1=C/C=C/c1ccccc1	24.6% (inactive)
COC(=O)c1cccc(Cl)c1C(=O)c1ccc(C)cc1C	-25% (inactive)
O=C(Nc1ncnc2c1ncn2C1OC(COC(=O)c2ccccc2)C(OC(=O)c2ccccc2)C1OC(=O)c1ccccc1)c1ccccc1 (stereo not given)	5.15% (inactive)
C=C(C)C(=O)OCCOCC(CC)CCCC (stereo not given)	11.2% (inactive)
CCC(C)Nc1ccc(NS(=O)(=O)CCl)cc1 (stereo not given)	54% (inactive)

Structure (SMILES)	growth inhibition
CN=C(N)SCCCSC(N)=NC	17.6% (inactive)
COC(=O)/C=C/C1C2C3(CCC(C)C12C)OCCS3 (stereo not given)	-23.4% (inactive)
Cc1cc2c(=O)cc(-c3ccc(F)cc3)oc2c(C(=O)O)c1C	-19.1% (inactive)
O=NN(CCCl)C(=O)NC1CCC(C(=O)O)CC1 (stereo not given)	29.6% (inactive)
O=C1C(=O)C(c2ccccc2)(c2ccccc2)C(=O)N1c1ccccc1	29.6% (inactive)
Cc1c(NC(C)C)ccc(NC(C)C)c1C	35.3% (inactive)
COc1ccc2oc(=O)c(CC=C(C)C)c(O)c2c1C	23.8% (inactive)
Clc1cc(Cl)c(Cl)c(Cl)c1Cl	-4.1% (inactive)
O=C(O)C1C2CCC(O2)C1C(=O)Nc1cccc2cccnc12 (stereo not given)	15.3% (inactive)
COc1cccc(/C=C2\S/C(=N/Nc3nc(C)c(C)s3)NC2=O)c1O	7.7% (inactive)
CCc1cc2c(cc1C(=O)/C=C\c1cccc3ccccc13)C(C)(C)CCC2(C)C	13.1% (inactive)
O=[N+]([O-])c1ccc(Oc2ccc(Cl)cc2)cc1	16.9% (inactive)
CC12CCC3C(CCC4CCCCC43C)C1CCC2CO (stereo not given)	21.8% (inactive)
CCCCSc1nc2c(=O)n(C)c(=O)n(C)c2n1C	2.1% (inactive)
CCC1CC(=O)NC(=O)NC1=O (stereo not given)	-4.6% (inactive)
Cc1cc(Cl)ccc1C1OC(=O)c2c1ccc1ccccc21 (stereo not given)	16.9% (inactive)
Nc1ccc2ccccc2c1C(=O)c1ccccc1	0.95% (inactive)
O=C(O)C1CCCN1/N=C/c1cccc([N+](=O)[O-])c1 (stereo not given)	-11.1% (inactive)
CC(C)CCOc1ccc(C(N)=S)c2ccccc12	80% (active)
O=C(O)CC1CCC(CC(=O)O)CC1 (stereo not given)	-9.5% (inactive)

Assay: NCI Yeast Anticancer Drug Screen. Data for the mec2-1 strain (AID 157)
Conditions: S. cerevisiae mec2-1 strain, at 50.0 µM, stronger effect = higher value
Method in brief: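 Mutant yeast (mec2-1) grown with compound; growth inhibition relative to vehicle control reported.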

Structure (SMILES)	growth inhibition
O=C1c2ccc(=O)[nH]c2C(=O)C2CC3=C(CCCC3)CC12 (stereo not given)	24.6% (inactive)
Cc1cccc(N2CC3CC4C=CC3(C2)O4)c1 (stereo not given)	7.65% (inactive)
CCOC(=O)C(NC(N)=O)C(=O)OCC	15% (inactive)
CCOc1cc2c(cnc3c4cc(OC)c(OC)cc4ccc23)cc1OC	-15.2% (inactive)
COc1cc(S(N)(=O)=O)c(OC)cc1N	-28.2% (inactive)
O=C(O)C(F)(F)C(F)(F)C(F)(F)C(F)(F)C(=O)O	-2.95% (inactive)
C=C(C)C(=O)O[C@H]1C[C@@]23O[C@@H]2CCC(=C[C@H]2OC(=O)C(=C)[C@H]12)COC3O (stereo not given in full)	-12.6% (inactive)
CCCCCCCCCCCCCCCCCCNc1ccccc1	9.15% (inactive)
Cc1ccc(S(=O)(=O)OC2C3OC(C)(C)OC3OC2C2CSC(=S=O)S2)cc1 (stereo not given)	-0.6% (inactive)
CNC(=O)c1ccccc1O	8.55% (inactive)
O=c1[nH]c(-c2ccccc2N=NN2CCCCC2)nc2ccccc12	-2.35% (inactive)
Cc1nc2ccccc2c(=O)n1C	-17.9% (inactive)
Cc1cc2c(c(N)c1C)C(=O)c1ccccc1C2=O	11.4% (inactive)
CCCCCCCCCCCCCCCCC(CCCCCCCCCCCCCCCC)c1ccccc1	-0.65% (inactive)
NCCN.O=C([O-])CN1CCOCC1.[OH-].[Pt+4]	-5.25% (inactive)
C1=Nc2ccccc2/C1=C/C=C/c1ccccc1	31.6% (inactive)
COC(=O)c1cccc(Cl)c1C(=O)c1ccc(C)cc1C	-8.3% (inactive)
O=C(Nc1ncnc2c1ncn2C1OC(COC(=O)c2ccccc2)C(OC(=O)c2ccccc2)C1OC(=O)c1ccccc1)c1ccccc1 (stereo not given)	15.6% (inactive)
C=C(C)C(=O)OCCOCC(CC)CCCC (stereo not given)	-8.8% (inactive)
CCC(C)Nc1ccc(NS(=O)(=O)CCl)cc1 (stereo not given)	6.3% (inactive)

Structure (SMILES)	growth inhibition
CN=C(N)SCCCSC(N)=NC	14% (inactive)
COC(=O)/C=C/C1C2C3(CCC(C)C12C)OCCS3 (stereo not given)	-14.2% (inactive)
Cc1cc2c(=O)cc(-c3ccc(F)cc3)oc2c(C(=O)O)c1C	-1.1% (inactive)
O=NN(CCCl)C(=O)NC1CCC(C(=O)O)CC1 (stereo not given)	-2.05% (inactive)
O=C1C(=O)C(c2ccccc2)(c2ccccc2)C(=O)N1c1ccccc1	13.2% (inactive)
Cc1c(NC(C)C)ccc(NC(C)C)c1C	27.6% (inactive)
COc1ccc2oc(=O)c(CC=C(C)C)c(O)c2c1C	13.9% (inactive)
Clc1cc(Cl)c(Cl)c(Cl)c1Cl	-9.95% (inactive)
O=C(O)C1C2CCC(O2)C1C(=O)Nc1cccc2cccnc12 (stereo not given)	12.4% (inactive)
COc1cccc(/C=C2\S/C(=N/Nc3nc(C)c(C)s3)NC2=O)c1O	16.3% (inactive)
CCc1cc2c(cc1C(=O)/C=C\c1cccc3ccccc13)C(C)(C)CCC2(C)C	-5.35% (inactive)
O=[N+]([O-])c1ccc(Oc2ccc(Cl)cc2)cc1	-11.8% (inactive)
CC12CCC3C(CCC4CCCCC43C)C1CCC2CO (stereo not given)	16.4% (inactive)
CCCCSc1nc2c(=O)n(C)c(=O)n(C)c2n1C	1.15% (inactive)
CCC1CC(=O)NC(=O)NC1=O (stereo not given)	30.8% (inactive)
Cc1cc(Cl)ccc1C1OC(=O)c2c1ccc1ccccc21 (stereo not given)	6.8% (inactive)
Nc1ccc2ccccc2c1C(=O)c1ccccc1	-1.55% (inactive)
O=C(O)C1CCCN1/N=C/c1cccc([N+](=O)[O-])c1 (stereo not given)	-1.3% (inactive)
CC(C)CCOc1ccc(C(N)=S)c2ccccc12	96.8% (active)
O=C(O)CC1CCC(CC(=O)O)CC1 (stereo not given)	-8.65% (inactive)
